Assay outcomes (PubChem BioAssay)
Only some compounds are listed: those with a hit (about 3.4% of all), similar ones and a draw of the others.
FBW7 activator: activators of human E3 ligase FBW7; Q969H0; actives 0.13% (n = 650,000); normalized activity (activation), % at 26.1 µM; AID 1259310; AlphaScreen FBW7–phospho-cyclin E peptide binding, activator screen; in the data active = normalized activity above about 1.9%;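 note: purified mutant Fbw7 with reduced substrate affinity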
Target sequence (Q969H0 whole entry, looked up): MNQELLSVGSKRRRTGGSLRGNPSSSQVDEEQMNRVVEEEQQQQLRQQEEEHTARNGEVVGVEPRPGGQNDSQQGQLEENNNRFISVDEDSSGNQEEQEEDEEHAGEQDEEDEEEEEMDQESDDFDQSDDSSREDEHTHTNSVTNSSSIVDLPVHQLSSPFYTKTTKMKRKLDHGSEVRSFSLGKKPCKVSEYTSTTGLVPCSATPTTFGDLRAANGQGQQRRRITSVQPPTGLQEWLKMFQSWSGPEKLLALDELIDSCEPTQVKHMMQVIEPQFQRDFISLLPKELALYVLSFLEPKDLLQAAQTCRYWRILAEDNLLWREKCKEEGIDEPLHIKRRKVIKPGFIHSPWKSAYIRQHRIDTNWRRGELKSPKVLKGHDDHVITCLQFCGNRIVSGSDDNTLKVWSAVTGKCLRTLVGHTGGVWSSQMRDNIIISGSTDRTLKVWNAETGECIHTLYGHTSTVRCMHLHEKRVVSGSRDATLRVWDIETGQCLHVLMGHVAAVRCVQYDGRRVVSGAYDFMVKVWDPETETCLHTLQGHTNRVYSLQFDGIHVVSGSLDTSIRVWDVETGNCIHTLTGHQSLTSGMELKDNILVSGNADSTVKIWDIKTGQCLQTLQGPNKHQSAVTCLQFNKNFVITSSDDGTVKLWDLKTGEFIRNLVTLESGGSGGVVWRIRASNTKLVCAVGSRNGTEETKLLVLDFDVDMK
TEAD-YAP inh: TEAD-YAP interaction inhibition; HEK-TIYL cells, TEAD-Gal4/YAP UAS-luciferase luminescence; inhibition, % at 9.12 µM; actives 1.4% (n = 640,000); AID 1259422; in the data active = inhibition above about 32%
GPR151 ag: activators of human GPR151. Q8TDV0. actives 1% (n = 650,000). PathHunter beta-arrestin GPR151 cells, luminescence. AID 1508602. activation, % at 11.2 µM; in the data active = activation above about 4.9%
MITF primary: human MITF inhibition, primary screen; O75030; inhibition, % at 2.6 µM; actives 0.91% (n = 650,000); AlphaScreen MITF homodimerization, bead proximity signal; in the data active = inhibition above about 50%
A number is an active result; n = inactive; x = no result shown.

SMILES	FBW7 activator	TEAD-YAP inh	GPR151 ag	MITF primary
O=C(CN1C(=O)c2ccccc2C1=O)NCc1ccccc1C(F)(F)F	n	n	n	n
CCN1C(=O)CC(C(=O)Nc2ccc(Cl)cc2)SC1=Nc1ccc(OC)cc1 (stereo not given)	n	37.7	n	n
Cc1cccc(Cn2c(NCCN(C)C)nc3c2c(=O)[nH]c(=O)n3C)c1	n	n	n	n
CN1CCN(c2ccc(-c3cncc(/C=C/c4ccccc4)n3)cn2)CC1	n	41	n	n
O=C(C1CCN(c2ccc(N3CCOCC3)nn2)CC1)N1CCc2ccccc2C1	n	n	n	n
CCOc1ccc(NC(=O)c2ccc(F)c(S(=O)(=O)N3CCN(C4CCCCC4)CC3)c2)cc1	n	34	n	n
CCOc1ccc2nc3sc(C(=O)NCc4ccc5c(c4)OCO5)c(N)c3cc2c1	n	n	n	n
CCc1ccccc1-n1c(C)cc(/C=C2/C(=N)N3C=CSC3=NC2=O)c1C	n	62	n	n
O=C(Cc1ccc(F)cc1)N1CC[C@@H]2[C@H](CCCN2C(=O)C2=CCCC2)C1	n	n	n	n
COc1ccc(C2Oc3ccccc3C3=C2C(c2cccs2)n2ncnc2N3)cc1OC (stereo not given)	n	52	n	n
COc1ccc(-c2nc(-c3ccc(OC)cc3OC)[nH]c2-c2ccc(OC)cc2)cc1	n	n	n	n
O=C(c1ccc(S(=O)(=O)c2cccc(Cl)c2)c([N+](=O)[O-])c1)N1CCOCC1	n	32	n	n
CNC(=O)/C(C#N)=C/c1c(Oc2ccccc2C)nc2c(C)cccn2c1=O	n	46.6	n	n
O=C(N/N=C/c1ccc(O)cc1O)c1cccc(NC(=O)c2ccccc2F)c1	n	40	n	n
Cn1cccc(C(=O)Nc2ccc(CN3CCN(c4ccccn4)CC3)cc2)c1=O	n	46	n	n
COC(=O)C1=C(N)Oc2cc(C)n(CCc3ccccc3)c(=O)c2C1c1ccccc1F (stereo not given)	n	n	n	n
Cc1cccc(CC(=O)Nc2cnn(-c3cccc(C(=O)N4CCNC(=O)CC4)c3)c2)c1	4.3	n	n	n
Cc1ccc(-c2cc(C(F)(F)F)n3ncc(C(=O)Nc4cccc(O)c4)c3n2)cc1	n	n	n	n
O=c1nc(SCc2cccc3ccccc23)c2c(n1CCCO)CCCC2	n	n	n	n
Nc1nc(Nc2ccc3ncccc3c2)nc2c1ncn2-c1ccccc1	52	33	n	n
CS(=O)(=O)c1ncc(Cl)c(C(=O)C(C#N)c2nc3ccccc3s2)n1 (stereo not given)	n	74.3	n	n
CC(=O)Nc1ccc2nc(NC(=O)c3ccc(Cl)cc3Cl)sc2c1	n	n	n	n
O=C(NCc1cccs1)c1cc(S(=O)(=O)N2CCc3ccccc32)ccc1Sc1ccc(F)cc1	n	n	n	n
NC(=S)NN1C(=O)C2CC=CCC2C1=O (stereo not given)	n	n	n	n
CCCCC1=CC2=C(c3ccco3)C(=O)C(C)(OC(=O)c3ccc(OC)cc3)C(=O)C2=CO1 (stereo not given)	n	x	n	n
SMILES	FBW7 activator	TEAD-YAP inh	GPR151 ag	MITF primary
COC(=O)C1=C(C)NC2=C(C(=O)CC(c3cccs3)C2)C1c1cc(OC)ccc1OC (stereo not given)	n	33	n	n
CC(=O)NC1CCN(C(=O)Nc2ccccc2)CC1	2.1	n	n	n
CN(C)C(=O)C(=O)Nc1ccc(Cl)c(C(=O)N2CCC(Oc3ccc(F)cc3)CC2)c1	n	46.5	n	n
Cc1nnc(N(C(=O)c2cnccn2)c2ccccc2)s1	n	61.7	n	n
Cc1ccccc1C(=O)N/N=C/c1ccc(O)c(Br)c1	n	71	n	n
Cc1ccc(CN2CCN(C(=O)c3ccccc3F)CC2)cc1	n	n	n	n
COC(=O)c1ccccc1NC(=O)Nc1cc(C(F)(F)F)ccc1F	n	n	n	n
Fc1ccccc1NC(=S)NCCN1CCOCC1	n	n	n	n
O=C1CCCN1CCn1cnc2c(NCc3nc4ccccc4[nH]3)nc(Nc3ccc4ncccc4c3)nc21	n	59	n	n
CN(C)CCOc1cc(-c2cn[nH]c2)ccc1NC(=O)C1COc2ccc(C(=O)NCCc3cccs3)cc2C1 (stereo not given)	n	n	n	n
CCc1c(-c2ccccc2)n(CC(O)c2ccccc2)c2nc3c(c(=O)n(C)c(=O)n3C)n12 (stereo not given)	n	38.9	n	n
O=[N+]([O-])c1ccc(N/N=C/C2CCCCC2)cc1	n	n	n	n
O=C1N=C(N2CCCC(CO)C2)S/C1=C/c1cccc2ccccc12 (stereo not given)	n	61	n	n
COC(=O)[C@@H](NC(=O)OC1C(=O)c2ccc(OC)cc2O[C@H]1c1cccc(C(F)(F)F)c1)C(C)C (stereo not given in full)	n	x	n	n
NC(=O)c1ccc(N2CCN(S(=O)(=O)c3ccc4ccccc4c3)CC2)c([N+](=O)[O-])c1	n	45	n	n
O=C(CSCC(=O)Nc1ccccn1)Nc1ccc2ccccc2c1	n	n	n	n
COc1ccc(N(CC(=O)NCCC(C)C)C(=O)c2snc(C(N)=O)c2N)c(OC)c1	n	n	n	n
CC(=O)Nc1ccc(Nc2ccnc(-c3c(C)nn(C)c3C)n2)cc1	n	53.8	n	n
CC(=O)n1cc(/C=C2/N=C(c3ccccc3)OC2=O)c2ccccc21	n	n	n	n
CC(C)(C)c1ccc(OCC(=O)Nc2ccc3nn(-c4ccccc4)nc3c2)cc1	n	n	n	n
CCNC(=S)NNC(=O)CSc1nnc(-c2ccc(C(C)(C)C)cc2)n1-c1ccccc1	n	n	n	n
CCNC(=O)C(=O)NCCC1CCCCN1S(=O)(=O)c1ccc(C)cc1 (stereo not given)	n	n	n	n
Cc1cc(C(=O)CSc2nnc(N)s2)c(C)n1Cc1cccs1	n	58.4	n	n
CC(C)(C)c1ccc(Oc2c(C(F)(F)F)oc3cc(O)ccc3c2=O)cc1	n	88	n	n
Cn1c(Nc2ccc(-n3cc(CC(=O)NCc4nc5ccccc5[nH]4)c4ccccc43)nn2)nc2ccccc21	n	n	n	n
SMILES	FBW7 activator	TEAD-YAP inh	GPR151 ag	MITF primary
COc1cccc(CNC(=O)c2cnc3ccc(-c4cn[nH]c4)cn23)c1	n	88	n	n
COCCN1C(=O)/C(=C/c2ccccc2OC)SC1=S	n	n	n	n
Cc1ccc2nsnc2c1S(=O)(=O)Nc1ccc(C(=O)O)cc1	n	n	n	n
C=CCn1c(Sc2ccc([N+](=O)[O-])cn2)nnc1-c1ccc(OC)cc1	n	48	n	n
Fc1ccc(C2CC(c3ccccc3OC(F)F)Nc3ncnn32)cc1 (stereo not given)	n	n	n	n
Cc1ccc(N=C2NC(=O)/C(=C\c3ccc(-c4ccc([N+](=O)[O-])cc4)o3)S2)c(C)c1	n	n	n	n
O=[N+]([O-])c1cc(-c2ccc(/C=N\n3cnnc3)o2)ccc1O	n	n	n	58
N=C1/C(=C\c2ccc([N+](=O)[O-])o2)C(=O)N=C2SC(N3CCCCC3)=NN12	n	n	n	67
Oc1c(C(Nc2ccccn2)c2ccc(F)cc2)ccc2cccnc12 (stereo not given)	n	70	n	n
Cc1cccc(NC(=O)CC(NCCO)C(=O)O)c1 (stereo not given)	n	n	n	n
N#Cc1nc(-c2ccccc2)oc1NCCCn1ccnc1	n	n	n	n
O=C(Nc1nnc(COc2ccc(C3CCCCC3)cc2)s1)c1ccc(F)cc1	n	n	n	n
C=CCN1C(=O)/C(=C/c2ccc(OCc3cccc(C(=O)O)c3)cc2)C(=O)NC1=S	n	79	n	n
Cc1ccc(C(=O)Nc2ccc(Cl)cc2)cc1S(=O)(=O)N1CCOCC1	n	n	n	n
O=C1NC2NC(=O)N(CCO)C2N1 (stereo not given)	n	n	n	n
COC(=O)c1cc(-c2c(C)nn(-c3ccccc3)c2C)n[nH]1	n	n	n	n
O=[N+]([O-])c1ccc(/C=C/c2nc3ccccc3[nH]2)cc1	n	74	n	n
